High-throughput results deposited in PubChem BioAssay by National Center for Advancing Translational Sciences (NCATS).
BLM inh: Bloom syndrome helicase (human) inhibition | P54132 | recombinant BLM DNA unwinding, fluorescence dequenching | Potency, µM (series often up to 56.1 µM), inactives show top-dose activity change, negative = inhibition, hits mostly inhibitors | 0.2% of 350,000 active | AID 2528;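 further: plate controls were vehicle for no effect and no enzyme for full effect; nearly all actives have a fitted effect of over 35% in size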
RECQ1 helicase: blocks DNA unwinding by human RECQ1. P46063. RECQ1 DNA unwinding, red fluorescence kinetic read. 0.54% of 240,000 active. Potency, µM (series often up to 57.3 µM), inactives show top-dose activity, negative = inhibition, actives largely listed as inhibitors. AID 2549;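 further: plate controls were vehicle for no effect and no enzyme for full effect; nearly all actives have a fitted effect of over 30% in size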
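RECQ1T1 50 nM; forked duplex (20 bp + 30-nt ss tails) 200 nM, ATP 2 mM final; pH 8.0, 2 mM MgCl2, 2.5 ug/ml poly(dI-dC); 15 min compound preincubation; discontinuous kinetic read over 2 h at RT.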
TR SRC2 fluor cs: alters Texas Red total fluorescence, flagging assay interference; TRb/SRC2 Texas Red total fluorescence interference; AID 1479; Potency, µM (top dose mostly 106 µM), without a hit: top-dose fluorescence change, negative = quenching; 0.29% of 280,000 active; active means well fitted curve in either direction with a large enough effect; inconclusive means small, poorly fitted or top-dose-only effect
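Human TRβ ligand-binding domain (0.6 uM) and Texas Red SRC2 peptide (20 nM) in Tris buffer with 1 uM T3 and 5% DMSO were incubated with pinned compound for 5 hr at ambient temperature. Total fluorescence was computed as S + 2P (555/632 nm).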
RGS12 GoLoco inh: RGS12 GoLoco-Gai1 interaction inhibition; P63096; Gai1:RGS12 GoLoco peptide FP, rhodamine, 10 min; Potency, µM (doses to about 61.6 µM), without a hit: at the highest dose activity, negative = inhibition, hits mostly inhibitors; 0.44% of 230,000 active; AID 880; active means well fitted inhibition curve with a large enough effect, not every such curve was filed as active; inactive means no such curve, though single readings can be large or run the other way; further: nearly all actives have a fitted effect of over 30% in size
APE1 inh: inhibitors of human APE1 endonuclease; recombinant APE1, TAMRA/BHQ-2 abasic DNA cleavage fluorescence; Potency, µM (series often up to 65.8 µM), for the others: top-dose activity change, negative = inhibition, actives largely listed as inhibitors; 0.35% of 350,000 active; AID 2517;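 further: plate controls were vehicle for no effect and reference inhibitor for full effect; nearly all actives have a fitted effect of over 55% in size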
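Enzyme (0.75 nM final) and test compound are incubated 15 min at room temperature before adding 50 nM quenched THF abasic-site duplex. Cleavage dequenches TAMRA, followed at 525/598 nm over three reads one minute apart.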
TRb SRC2 PPI: disrupts binding of human TR beta to SRC2; P10828; TRbeta-SRC2 peptide binding, fluorescence polarization; receptor liganded with 1 µM T3; Potency, µM (highest dose often 106 µM), inactives show at the top dose activity change, negative = inhibition, actives largely listed as inhibitors; 0.065% of 280,000 active; AID 1469;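 further: plate controls were bound peptide for no effect and peptide without receptor for full effect; nearly all actives have a fitted effect of over 50% in size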
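Decrease in fluorescence polarization of 20 nM Texas Red SRC2 coactivator peptide flagged inhibition of its binding to 0.6 uM TRb LBD; 1 uM T3 included, incubation 5 hr, ex 555/em 632 nm.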
Starred values were filed as active, the others as inactive; i = inactive; ? = inconclusive; / = no result given; ! = not confirmed by another sample; [ ] = another dose, or the depositor's remark. Sampled rows, rich in hits. Any-hit rate of the full collection: about 0.9%. Unless noted, the call rests on the fitted dose curve; in most records, active means well fitted curve in the direction sought with a large enough effect; inconclusive means small, poorly fitted or top-dose-only effect, or another doubt; inactive means no such curve, though single readings can be large; an effect the other way counts as inactive or inconclusive. Unless noted, on the % scale 0 is the no-effect control and ±100 the full control effect; potency means the concentration at half of the fitted maximal effect.

SMILES	BLM inh	RECQ1 helicase	TR SRC2 fluor cs	RGS12 GoLoco inh	APE1 inh	TRb SRC2 PPI
CCOc1ccc(NC(=O)CCc2c(C)nc3c4c(C)cc(C)nc4nn3c2C)cc1	1%	/	-1%	/	/	-10%
CC(=O)Nc1ccc(N=Cc2c(O)c(C(=O)Nc3ccccc3)cc3ccccc23)cc1	-2%	i	0%	14µM*	?	-5%
C[C@H]1O[C@H](O[C@H]2[C@H](O)[C@@H](O)[C@@H](O[C@H]3[C@H](O)[C@@H](O)[C@H](O)O[C@@H]3CO)O[C@@H]2CO)[C@H](O)[C@@H](O)[C@@H]1N[C@H]1C=C(CO)[C@@H](O)[C@H](O)[C@H]1O	/	/	/	/	2%	/
O=C(NCc1ccco1)C(=O)NCC1OCCN1S(=O)(=O)c1ccc(F)cc1 (stereo unspecified)	-5%	i	1%	7%	-2%	3%
O=C1C(Nc2ccccc2)=C/C(=N/S(=O)(=O)c2cccs2)c2ccccc21	-27%	-10%	-5%	19%	?	-19%
O=C(O)c1cccc(NC(=O)c2cccc(S(=O)(=O)Nc3cccc(C(=O)O)c3)c2)c1	1%	/	-5%	/	/	-7%
CCN1CCN(Cc2nc3cc(NC(=O)c4cccc([N+](=O)[O-])c4)ccc3n2CC)CC1	3%	/	2.8µM*[quencher]	/	/	-26%
Cc1c(Cl)cccc1Nc1ccccc1C(=O)O	0%	-2%	-1%	28µM*!	2%	5%
COc1ccc(-c2ccc3nnc(-c4ccccc4OC)n3n2)cc1OC	/	/	/	/	54%	/
COc1cc(/C=C2\SC(=S)N(C(Cc3ccccc3)C(=O)O)C2=O)ccc1O (stereo unspecified)	-20%	25µM*	22%	196%	?	29%
CCN1CCN(CCCNC(=O)Cn2c(-c3cccs3)cc3cc(F)ccc32)CC1	-5%	/	141µM*[quencher]	/	/	?
CCN(CC)c1ccc(C=C2C(=O)OC3(CCCCC3)OC2=O)cc1	-4%	32µM*	13%	239%	-5%	14%
COCCCNC(=O)c1nn(C)c2c1CS(=O)(=O)c1ccccc1-2	1%	/	100µM*[quencher]	/	/	-17%
O=C(O)C1C2CCC(O2)C1C(=O)Nc1ccc(O)cc1 (stereo unspecified)	?	i	-6%	16µM*	1%	2%
COc1ccc(-c2nn(-c3ccccc3)cc2C=O)cc1[N+](=O)[O-]	-11%	/	/	/	21%	/
CC1CCN(C(=O)CSc2nnc(-c3ccc(S(=O)(=O)N4CCOCC4)cc3)n2C)CC1	3%	0%	-3%	-3%	7%	-4%
Oc1ccc(Nc2nc3ccccc3nc2Nc2ccc(O)cc2)cc1	-16%	?	-11%	2.5µM*	?	-5%
O=C1C=C(O)c2cccc3cccc1c23	-4%	/	/	/	18%	/
O=C(O)C(c1ccccc1)N1C(=O)/C(=C\c2ccc(-c3ccc(Br)cc3)o2)SC1=S (stereo unspecified)	32µM*	/	/	/	?	/
COc1ccc(-n2nc(C(=O)NCC(=O)NCC3CCCO3)c3ccccc3c2=O)c(OC)c1 (stereo unspecified)	-6%	-3%	4%	/	-1%	0%
Cc1ccc2nc(/C(C#N)=C\c3ccc(N4CCOCC4)o3)[nH]c2c1	-12%	2%	-4%	149%	-1%	-20%
O=C(Nc1ccccc1)C1=C[C@H](c2csc3ccccc23)C[C@H](OCCCCO)O1	-5%	40µM*	-2%	4%	3%	-1%
C1CCC(NC(=NC2C3CC4CC(C3)CC2C4)N2CCOCC2)CC1 (stereo unspecified)	/	13%	0%	1%	3%	-6%
CC(C)=CC(=O)Oc1ccc(C(=O)N(C)c2ccccc2I)cc1	-6%	-6%	0%	/	-4%	5%
O=C(N/N=C/c1cn(Cc2ccccc2)c2ccccc12)c1cc(O)cc(O)c1	-15%	/	/	/	15µM*	/
SMILES	BLM inh	RECQ1 helicase	TR SRC2 fluor cs	RGS12 GoLoco inh	APE1 inh	TRb SRC2 PPI
C=CCOC(/C=C/c1ccccc1)CC (stereo unspecified)	0%	-6%	-1%	/	-3%	-4%
COC(=O)[C@H](CCSC)NC(=O)C/C=C\[C@@H](C)[C@@H](CO)OC	1%[12.4 µM]	-2%[11.5 µM]	2%[11.2 µM]	/	-6%[12.4 µM]	0%[11.2 µM]
Cc1cc(C)c2c(=O)n(CC(=O)NCCCN3CCOCC3)sc2n1	1%	-9%	3%	32µM*	1%	-4%
O=C(NC1CCCC1)O[C@@H]1C(=O)c2cc(Br)ccc2O[C@H]1c1ccc2c(c1)OCO2	-2%	-3%	-1%	-3%	1%	3%
O=[N+]([O-])c1cccc2c(S(=O)(=O)N3CCOCC3)cccc12	-8%	/	/	/	11µM*	/
COc1ccc(C(=O)Nc2ccc(NC(=O)c3ccco3)cc2)cc1	-5%	/	/	/	-8%	/
COC(=O)C/C=C\[C@@H](C)[C@@H](/C=N\O[C@@H](C)c1cn([C@H]2COC[C@H]2O)nn1)NS(=O)(=O)c1ccc(C)cc1	4%[12.4 µM]	i[11.5 µM]	-1%[11.2 µM]	/	2%[12.4 µM]	2%[11.2 µM]
Cc1ccc(Cl)cc1NC(=O)N1CCC2(CC1)Oc1ccccc1C(=O)N2Cc1ccccc1F	-7%	/	35µM*[quencher]	/	/	-5%
CC1=C(C(=O)Nc2ccc(C)cc2C)C(c2ccccc2F)n2nc(SCC(=O)c3ccc(C)cc3)nc2N1 (stereo unspecified)	0%	/	0.032µM*[quencher]	/	/	-18%
O=C(COc1ccccc1)Nc1nnc(S(=O)(=O)Nc2ccccc2)s1	-5%	/	0.05µM*[quencher]	/	26%	-22%
COC(=O)[C@H](Cc1ccccc1)NC(=O)O[C@H]1C(=O)c2cc(OC)ccc2O[C@@H]1c1ccc(OC)c(Br)c1	3%	-5%	-1%	-2%	2%	0%
CCOc1ccc(-c2ccc(/C=C3/C(=N)N4C(C)=CSC4=NC3=O)o2)c([N+](=O)[O-])c1	-20%	-2%	79µM*[quencher]	19%	8%	?
CCCCCC#CCC#CCC#CCC#CCCCC(=O)O	13µM*!	1.1µM*!	-26%	51%	2µM*!	20%
CCCC(NC(=O)Cc1c(C)c2cc3c(C)c(C)oc3c(C)c2oc1=O)C(=O)N[C@@H](Cc1ccccc1)C(=O)O (stereo partly specified)	-11%	/	/	/	21µM*	/
O=C(O)/C=C(/C(=O)O)[C@]12CCN3CC4=CCO[C@@H]5CC(=O)N[C@@H]1C5[C@H]4C[C@H]32 (stereo partly specified)	/	/	/	0%[14.2 µM]	/	/
Cn1c(CN2CCOCC2)nc2cc(NC(=O)c3ccccc3[N+](=O)[O-])ccc21	0%	/	100µM*[quencher]	/	/	-11%
CCN1/C(=C/C(C)=C/c2sc3ccccc3[n+]2CC)Sc2ccccc21	?	13µM*	20µM*[fluorescent]	-134%	-14%	?
CCS(=O)(=O)c1cccc(C(=O)N2CCN(c3nc4c(C)ccc(Cl)c4s3)CC2)c1	-2%	/	0%	/	/	-4%
COc1ccc2c(c1-c1c3c(cc(Br)c1OC)CCCC3)CCCC2	2%	0%	-5%	5%	-5%	3%
